Results from the supplement of paper PMC11001985.

Each target was assayed with C#CCNC(=O)CCSSCCC(=O)NCCc1ccc(C=O)c(C=O)c1 (assay: lysine labeling ratio R10:1 (500 µM / 50 µM probe), SILAC-ABPP in living cells; higher = lower intrinsic lysine reactivity toward the probe, active = 2 or less). Settings: HeLa; probe concentrations 500 vs 50 µM.
In short: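 Living SILAC light and heavy HeLa cells in PBS at room temperature were treated with an alkyne-tagged, disulfide-linked lysine probe at 50 µM or 500 µM, with forward and reverse label swaps. The mixed lysates were clicked to biotin-azide, digested with trypsin, captured on neutravidin, released with DTT, alkylated and run by LC-MS/MS on a TIMS-TOF Pro. R for each lysine is the filtered median high-probe/low-probe MS1 peptide ratio, taken again as the median over forward and reverse replicates. Any value above 20 is set to 20.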

UniProt P22234, sequence (P22234 whole entry): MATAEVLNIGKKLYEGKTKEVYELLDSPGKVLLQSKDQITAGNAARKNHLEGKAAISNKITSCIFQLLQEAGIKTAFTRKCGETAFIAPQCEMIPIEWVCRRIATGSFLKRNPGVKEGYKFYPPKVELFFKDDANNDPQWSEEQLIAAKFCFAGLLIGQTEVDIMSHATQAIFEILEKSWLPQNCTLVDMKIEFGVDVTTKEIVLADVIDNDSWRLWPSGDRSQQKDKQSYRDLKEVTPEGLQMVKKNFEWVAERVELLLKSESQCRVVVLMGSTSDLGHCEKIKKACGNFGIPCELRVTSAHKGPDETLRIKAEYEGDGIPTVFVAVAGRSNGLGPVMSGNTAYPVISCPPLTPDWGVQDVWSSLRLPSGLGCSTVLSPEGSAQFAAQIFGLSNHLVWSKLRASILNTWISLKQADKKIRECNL
UniProt P21333, sequence (P21333 whole entry): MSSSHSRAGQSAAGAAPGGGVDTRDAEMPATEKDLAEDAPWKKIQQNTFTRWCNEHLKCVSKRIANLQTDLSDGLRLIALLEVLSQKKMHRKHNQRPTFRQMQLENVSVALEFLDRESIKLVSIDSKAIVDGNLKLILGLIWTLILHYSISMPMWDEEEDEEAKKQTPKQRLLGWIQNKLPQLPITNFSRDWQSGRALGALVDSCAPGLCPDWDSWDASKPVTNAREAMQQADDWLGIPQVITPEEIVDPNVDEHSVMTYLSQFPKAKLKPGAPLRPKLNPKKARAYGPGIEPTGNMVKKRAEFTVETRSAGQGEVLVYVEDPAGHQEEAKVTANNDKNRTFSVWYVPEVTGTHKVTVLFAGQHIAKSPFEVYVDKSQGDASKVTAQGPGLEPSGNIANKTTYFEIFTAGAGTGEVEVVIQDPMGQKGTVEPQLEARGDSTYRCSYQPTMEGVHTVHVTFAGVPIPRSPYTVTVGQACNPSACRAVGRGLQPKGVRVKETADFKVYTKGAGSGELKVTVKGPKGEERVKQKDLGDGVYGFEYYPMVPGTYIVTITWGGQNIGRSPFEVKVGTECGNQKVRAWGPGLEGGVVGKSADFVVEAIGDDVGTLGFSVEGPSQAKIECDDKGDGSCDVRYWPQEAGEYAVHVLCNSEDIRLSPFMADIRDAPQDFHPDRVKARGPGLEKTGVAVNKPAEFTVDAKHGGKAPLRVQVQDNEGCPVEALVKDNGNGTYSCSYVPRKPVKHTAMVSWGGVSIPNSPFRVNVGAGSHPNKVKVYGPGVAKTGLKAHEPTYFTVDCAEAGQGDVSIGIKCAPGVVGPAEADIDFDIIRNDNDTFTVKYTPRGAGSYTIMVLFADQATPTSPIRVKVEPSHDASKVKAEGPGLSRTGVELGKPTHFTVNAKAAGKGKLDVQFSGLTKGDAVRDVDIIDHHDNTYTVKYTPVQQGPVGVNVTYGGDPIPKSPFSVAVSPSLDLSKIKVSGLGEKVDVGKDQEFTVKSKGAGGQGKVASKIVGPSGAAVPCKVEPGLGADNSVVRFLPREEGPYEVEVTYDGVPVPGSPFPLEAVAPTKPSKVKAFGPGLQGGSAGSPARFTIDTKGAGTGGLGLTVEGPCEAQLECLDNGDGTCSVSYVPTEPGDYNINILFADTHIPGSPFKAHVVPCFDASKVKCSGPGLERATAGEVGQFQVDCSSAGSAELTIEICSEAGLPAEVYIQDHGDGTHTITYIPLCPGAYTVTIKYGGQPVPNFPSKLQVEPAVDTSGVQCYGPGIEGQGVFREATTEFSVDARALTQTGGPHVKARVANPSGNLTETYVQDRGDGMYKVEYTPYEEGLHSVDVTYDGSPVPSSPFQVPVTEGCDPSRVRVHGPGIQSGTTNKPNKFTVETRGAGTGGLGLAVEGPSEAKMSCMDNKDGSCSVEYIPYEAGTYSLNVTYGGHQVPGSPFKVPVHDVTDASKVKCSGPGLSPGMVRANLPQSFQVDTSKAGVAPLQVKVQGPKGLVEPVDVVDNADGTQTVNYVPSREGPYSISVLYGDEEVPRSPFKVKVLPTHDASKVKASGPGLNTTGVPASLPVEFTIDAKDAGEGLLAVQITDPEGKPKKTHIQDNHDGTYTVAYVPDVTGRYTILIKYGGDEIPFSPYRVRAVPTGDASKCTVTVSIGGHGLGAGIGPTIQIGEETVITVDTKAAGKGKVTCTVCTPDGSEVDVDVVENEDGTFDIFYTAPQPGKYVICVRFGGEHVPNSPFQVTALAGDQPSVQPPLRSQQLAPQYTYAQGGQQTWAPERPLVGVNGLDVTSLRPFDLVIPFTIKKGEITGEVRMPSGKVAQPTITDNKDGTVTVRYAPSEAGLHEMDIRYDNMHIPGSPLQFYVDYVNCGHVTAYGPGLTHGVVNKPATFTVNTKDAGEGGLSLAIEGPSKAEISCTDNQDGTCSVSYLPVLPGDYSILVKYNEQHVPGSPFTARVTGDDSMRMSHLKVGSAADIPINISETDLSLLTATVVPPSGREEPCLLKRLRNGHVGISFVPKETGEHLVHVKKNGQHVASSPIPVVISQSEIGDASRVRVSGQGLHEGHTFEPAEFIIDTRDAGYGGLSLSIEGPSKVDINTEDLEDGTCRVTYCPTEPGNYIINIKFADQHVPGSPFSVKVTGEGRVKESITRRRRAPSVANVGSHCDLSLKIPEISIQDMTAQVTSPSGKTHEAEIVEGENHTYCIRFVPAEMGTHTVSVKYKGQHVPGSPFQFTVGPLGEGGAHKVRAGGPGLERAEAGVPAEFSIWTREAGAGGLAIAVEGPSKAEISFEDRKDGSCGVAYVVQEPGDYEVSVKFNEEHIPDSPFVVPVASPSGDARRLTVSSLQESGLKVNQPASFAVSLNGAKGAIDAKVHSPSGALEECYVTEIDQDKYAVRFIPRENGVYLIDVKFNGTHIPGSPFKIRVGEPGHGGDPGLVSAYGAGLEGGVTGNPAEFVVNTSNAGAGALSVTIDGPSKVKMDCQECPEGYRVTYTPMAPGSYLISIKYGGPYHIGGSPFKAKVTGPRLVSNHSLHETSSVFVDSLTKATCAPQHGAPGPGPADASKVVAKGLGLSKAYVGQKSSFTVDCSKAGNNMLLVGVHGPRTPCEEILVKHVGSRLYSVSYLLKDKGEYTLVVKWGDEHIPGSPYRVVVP
UniProt P09758, sequence (P09758 whole entry): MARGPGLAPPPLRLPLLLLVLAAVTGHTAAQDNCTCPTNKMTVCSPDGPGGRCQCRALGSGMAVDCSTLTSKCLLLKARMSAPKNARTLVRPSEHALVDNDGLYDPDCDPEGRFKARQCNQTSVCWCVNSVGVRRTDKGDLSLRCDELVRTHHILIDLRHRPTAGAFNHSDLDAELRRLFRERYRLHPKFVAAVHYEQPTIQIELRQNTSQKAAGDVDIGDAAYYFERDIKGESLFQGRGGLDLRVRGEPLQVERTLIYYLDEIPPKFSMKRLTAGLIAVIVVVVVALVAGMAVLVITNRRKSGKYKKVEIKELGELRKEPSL
UniProt P52272, sequence (P52272 whole entry): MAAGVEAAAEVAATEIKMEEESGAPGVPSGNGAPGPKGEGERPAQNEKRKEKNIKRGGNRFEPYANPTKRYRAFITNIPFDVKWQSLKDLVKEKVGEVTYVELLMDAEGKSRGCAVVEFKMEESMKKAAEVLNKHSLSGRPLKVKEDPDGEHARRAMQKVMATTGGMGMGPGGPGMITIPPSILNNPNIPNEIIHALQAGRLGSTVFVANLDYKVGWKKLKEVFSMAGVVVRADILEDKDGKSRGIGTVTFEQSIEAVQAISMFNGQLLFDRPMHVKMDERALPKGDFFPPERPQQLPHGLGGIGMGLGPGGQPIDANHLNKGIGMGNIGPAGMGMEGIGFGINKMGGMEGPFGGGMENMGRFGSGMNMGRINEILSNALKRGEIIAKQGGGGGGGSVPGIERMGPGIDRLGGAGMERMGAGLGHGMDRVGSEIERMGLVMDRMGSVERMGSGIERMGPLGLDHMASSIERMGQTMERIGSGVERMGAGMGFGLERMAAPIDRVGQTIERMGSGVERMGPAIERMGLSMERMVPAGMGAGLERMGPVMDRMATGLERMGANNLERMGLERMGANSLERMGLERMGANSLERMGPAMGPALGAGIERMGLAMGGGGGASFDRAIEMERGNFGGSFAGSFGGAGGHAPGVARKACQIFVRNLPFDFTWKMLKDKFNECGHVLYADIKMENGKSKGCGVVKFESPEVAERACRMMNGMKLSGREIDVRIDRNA
UniProt P48047, sequence (P48047 whole entry): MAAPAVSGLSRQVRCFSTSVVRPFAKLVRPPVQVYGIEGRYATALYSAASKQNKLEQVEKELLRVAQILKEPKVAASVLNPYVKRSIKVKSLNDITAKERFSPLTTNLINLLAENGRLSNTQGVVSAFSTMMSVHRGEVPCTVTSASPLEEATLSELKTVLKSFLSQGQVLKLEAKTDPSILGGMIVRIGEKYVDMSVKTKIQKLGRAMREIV
UniProt P05141, sequence (P05141 whole entry): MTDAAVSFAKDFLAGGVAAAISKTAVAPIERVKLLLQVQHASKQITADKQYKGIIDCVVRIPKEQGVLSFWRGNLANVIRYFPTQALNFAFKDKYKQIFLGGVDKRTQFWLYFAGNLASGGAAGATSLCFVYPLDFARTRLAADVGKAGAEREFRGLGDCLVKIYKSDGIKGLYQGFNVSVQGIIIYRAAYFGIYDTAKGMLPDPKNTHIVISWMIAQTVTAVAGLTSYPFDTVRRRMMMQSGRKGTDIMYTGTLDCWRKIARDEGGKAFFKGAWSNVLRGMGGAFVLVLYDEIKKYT
UniProt Q99623, sequence (Q99623 whole entry): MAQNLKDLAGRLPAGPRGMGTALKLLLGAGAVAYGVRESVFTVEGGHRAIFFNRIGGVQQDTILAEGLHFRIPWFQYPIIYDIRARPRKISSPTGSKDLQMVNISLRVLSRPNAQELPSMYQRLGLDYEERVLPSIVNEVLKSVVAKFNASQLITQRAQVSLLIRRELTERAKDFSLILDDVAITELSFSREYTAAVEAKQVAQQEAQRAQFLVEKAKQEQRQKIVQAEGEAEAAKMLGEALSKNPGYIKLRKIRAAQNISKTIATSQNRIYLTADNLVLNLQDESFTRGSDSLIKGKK

| Target | lysine labeling ratio R10:1 |
| --- | --- |
| UniProt P48047 (lysine site: K60) | 2.17 (inactive) |
| NUMA1 (lysine site: K1625) (UniProt Q14980) | 3.65 (inactive) |
| TUBA1A (lysine site: K338) (UniProt Q71U36) | 2 (active) |
| TMED9 (lysine site: K160) (UniProt Q9BVK6) | 5.13 (inactive) |
| UniProt P25705 (lysine site: K261) | 2.94 (inactive) |
| UniProt P46781 (lysine site: K52) | 2.39 (inactive) |
| CANX (lysine site: K118) (UniProt P27824) | 2.15 (inactive) |
| IQGAP1 (lysine site: K104) (UniProt P46940) | 2.32 (inactive) |
| SLC25A5 (lysine site: K23) (UniProt P05141) | 3.58 (inactive) |
| UniProt P0C0S5 (lysine site: K14) | 1.12 (active) |
| HSPA4 (lysine site: K686) (UniProt P34932) | 8.32 (inactive) |
| VAT1 (lysine site: K391) (UniProt Q99536) | 2.03 (inactive) |
| PTGFRN (lysine site: K576) (UniProt Q9P2B2) | 2.67 (inactive) |
| UniProt Q8WXI7 (lysine site: K12309) | 6.26 (inactive) |
| MELTF (lysine site: K544) (UniProt P08582) | 2.25 (inactive) |
| FLNA (lysine site: K2607) (UniProt P21333) | 6.14 (inactive) |
| UniProt P62249 (lysine site: K4) | 5.53 (inactive) |
| TNFRSF1A (lysine site: K107) (UniProt P19438) | 1.07 (active) |
| THRAP3 (lysine site: K486) (UniProt Q9Y2W1) | 1.7 (active) |
| EEF1G (lysine site: K437) (UniProt P26641) | 3.73 (inactive) |

| Target | lysine labeling ratio R10:1 |
| --- | --- |
| ITGA6 (lysine site: K953) (UniProt P23229) | 3.1 (inactive) |
| CORO1C (lysine site: K329) (UniProt Q9ULV4) | 1.19 (active) |
| TXNRD1 (lysine site: K405) (UniProt Q16881) | 5.51 (inactive) |
| CELSR2 (lysine site: K1846) (UniProt Q9HCU4) | 3.09 (inactive) |
| SERPINH1 (lysine site: K160) (UniProt P50454) | 2.81 (inactive) |
| ACSL3 (lysine site: K679) (UniProt O95573) | 2.71 (inactive) |
| ACSL4 (lysine site: K702) (UniProt O60488) | 2.14 (inactive) |
| PTBP1 (lysine site: K137) (UniProt P26599) | 3.2 (inactive) |
| UniProt P09758 (lysine site: K138) | 5.06 (inactive) |
| FLNB (lysine site: K1780) (UniProt O75369) | 2.69 (inactive) |
| UniProt P61077 (lysine site: K8) | 3.43 (inactive) |
| RPS3A (lysine site: K249) (UniProt P61247) | 1.8 (active) |
| DSG2 (lysine site: K72) (UniProt Q14126) | 2.67 (inactive) |
| DSC2 (lysine site: K270) (UniProt Q02487) | 2.49 (inactive) |
| PAICS (lysine site: K304) (UniProt P22234) | 4.39 (inactive) |
| FLNA (lysine site: K876) (UniProt P21333) | 4.23 (inactive) |
| PAICS (lysine site: K261) (UniProt P22234) | 0.93 (active) |
| UniProt Q99623 (lysine site: K218) | 2.79 (inactive) |
| HNRNPM (lysine site: K388) (UniProt P52272) | 6.02 (inactive) |
| MYH9 (lysine site: K202) (UniProt P35579) | 1.58 (active) |
